ST2 inh – blocks human ST2 binding to IL-33 | AlphaLISA ST2-Fc/biotin-IL-33 interaction, 1 h | AID 1259354 | inhibition, % for hits at 17 µM | 78,000 compounds, 2.3% hits | Q01638; in the data active = inhibition above about 30%
Target sequence (Q01638 whole entry, looked up): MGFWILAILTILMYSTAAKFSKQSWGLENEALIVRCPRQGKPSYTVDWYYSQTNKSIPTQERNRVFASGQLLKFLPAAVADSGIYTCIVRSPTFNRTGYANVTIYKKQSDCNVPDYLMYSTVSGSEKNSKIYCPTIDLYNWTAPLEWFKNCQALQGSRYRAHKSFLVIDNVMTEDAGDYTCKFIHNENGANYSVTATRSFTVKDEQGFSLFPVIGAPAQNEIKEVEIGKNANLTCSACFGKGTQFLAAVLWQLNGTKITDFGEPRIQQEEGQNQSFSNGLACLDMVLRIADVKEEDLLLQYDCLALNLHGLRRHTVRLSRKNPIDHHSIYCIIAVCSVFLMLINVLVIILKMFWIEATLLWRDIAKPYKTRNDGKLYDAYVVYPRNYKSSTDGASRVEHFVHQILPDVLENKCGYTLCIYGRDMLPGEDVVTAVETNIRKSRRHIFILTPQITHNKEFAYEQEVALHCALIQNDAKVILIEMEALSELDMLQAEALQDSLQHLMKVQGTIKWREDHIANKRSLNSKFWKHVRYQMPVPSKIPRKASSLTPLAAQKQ
The depositor's hits bear a star; i = inactive. The full list was thinned out, with hits kept by preference.

SMILES | ST2 inh
O=C(CCC1CCCN(Cc2cc3c(cc2Cl)OCO3)C1)N1CCOCC1 (stereo not given) | i
CC(Cc1c[nH]c2ccccc12)NC(N)=O (stereo not given) | i
c1cnc(-c2cc(NC3CCNCC3)nc3[nH]ccc23)nc1 | 41.0%*
Cc1[nH]cnc1CSCCNC1CCC2(CCNCC2)CC1 | i
Cc1ccc(CN2C[C@H](O)C[C@H]2c2nc(-c3cccc([N+](=O)[O-])c3)no2)cc1 | i
O=C(c1cc2n(n1)C(C(F)(F)F)CC(c1ccc(Cl)c(Cl)c1)N2)N1CCCC1 (stereo not given) | i
Cc1ccc(NC(=O)COc2ccc(Cl)cc2)cc1NC(=O)c1ccccc1 | i
O=C(c1ccc([N+](=O)[O-])cc1)N(c1ccccn1)c1ccccn1 | i
NC(=O)c1ccc[n+](CC(=O)c2ccc([N+](=O)[O-])cc2)c1 | i
Cn1cnnc1C1CCN(Cc2cc3cc4c(cc3[nH]c2=O)OCO4)CC1 | i
CC1=C(C(=O)Nc2ccccc2C)C(c2ccncc2)n2nc(SCc3ccccc3)nc2N1 (stereo not given) | 33.0%*
Nc1nonc1-c1noc(COc2ccc(Cl)cc2)n1 | i
Cc1ccc(Nc2ncnc3c2cnn3-c2cccc(C)c2)cc1 | i
CCn1cc(C(=O)NCc2cccs2)c(=O)c2cc(S(=O)(=O)N3CCC(C)CC3)ccc21 | i
N#Cc1nc(-c2ccc(F)cc2)oc1NCc1ccco1 | i
CCN(CC)c1ncccc1CNC(=O)CN1CC(c2ccccc2)CC1=O (stereo not given) | i
CCCCOc1ccc(/C=c2\sc3nc(=O)c(C)nn3c2=O)cc1 | i
COCCOc1ccc(C(=O)N[C@@H]2CN(C(=O)NCc3ccccc3)CCC[C@H]2O)cc1 | i
CN1CCN(S(=O)(=O)c2cc([N+](=O)[O-])ccc2N2CCC(C(N)=O)CC2)CC1 | i
COc1ccc(OCCOc2ccc(OC)cc2)cc1 | i
CC(C)C(NC(=O)c1ccco1)C(=O)O (stereo not given) | 32.0%*
CCOc1ccc2ccccc2c1CN1CCCC(N2CCCC2=O)C1 (stereo not given) | i
COc1ccc(C2CC(c3ccccc3)=NN2C(=O)c2ccccc2)cc1 (stereo not given) | i
Cc1[nH]c2ccccc2c1C(C[N+](=O)[O-])c1ccco1 (stereo not given) | 36.0%*
COCCn1c(CNC(=O)C2CCC2)nc2cccnc21 | i
SMILES | ST2 inh
CC(C)CS(=O)(=O)c1ncc(CN2CCSCC2)n1Cc1ccccc1 | i
O=C1C(N2CCOCC2)=CC(=NS(=O)(=O)c2ccc(Cl)cc2)c2ccccc21 | 71.0%*
COc1ccc(-c2csc(/C(C#N)=C/c3cccs3)n2)cc1 | 50.0%*
CCC(Oc1ccccc1)C(=O)Nc1cc(C)ccc1OCc1cc(=O)n2oc(C)cc2n1 (stereo not given) | i
N#Cc1nc(COc2ccc(Br)cc2)oc1NCCN1CCOCC1 | i
O=C1C(=O)N(Cc2ccc(F)cc2)c2ccccc21 | i
COc1ccc(-c2oc3ncn(Cc4ccccc4)c(=N)c3c2-c2ccc(OC)cc2)cc1 | 39.0%*
Cc1ccc(NC(=O)C(=O)NC2CC2)cc1C | i
COc1ccc(Cc2n[nH]c(=O)c3ccccc23)cc1OC | i
CCCCC1CN(CCNC(=O)c2cccc(N3CCNC3=O)c2)Cc2ccccc2O1 (stereo not given) | i
CCSc1oc(-c2cccs2)nc1S(=O)(=O)c1ccc(F)cc1 | i
CC1=CC(C)(C)N(C(=O)CSc2nc(C)cc(C)n2)c2ccccc21 | i
O=S(=O)(Cc1noc([C@@H]2C[C@@H](O)CN2Cc2ccc(-c3ccccn3)cc2)n1)c1ccc(F)cc1 | i
O=C(Cc1ccccc1O)N1CCCC(Nc2ccc(F)c(F)c2)C1 (stereo not given) | i
CCOc1ccc(N2C(=O)Nc3ccccc3C2(O)C(=O)NCCN(C)C)cc1 (stereo not given) | i
COc1ccccc1NC(=O)CSc1nc(O)cc(=O)n1-c1ccccc1C | i
CC1(C)Cc2ccccc2-c2nc(-c3ccccc3)oc(=O)c21 | 41.0%*
COc1ccc(Nc2cc(C)nc(Nc3ccc(NC(=O)CCCc4ccccc4)cc3)n2)cc1 | 31.0%*
O=C(CN1C(=O)CCSc2ccccc21)Nc1ccc(Br)cc1 | i
O=C1[C@@H]2[C@H](C(=O)N1c1cccc(Cl)c1)[C@H]1C=C[C@@H]2C12CC2 | i
Cc1ccc(NC(=O)c2ccccc2Sc2ccc([N+](=O)[O-])cc2)c(C)c1 | i
COc1ccc(C(C)NC(=O)C(N)=O)cc1 (stereo not given) | i
N#C/C(=C\c1ccc(O)c(O)c1)C(=O)Nc1ccccc1 | i
Cc1cc(C)c(S(=O)(=O)N=C2C=CC(=O)c3ccccc32)c(C)c1 | 39.0%*
COc1ccc(NC2CCCN(C(=O)CSc3nc4ccc(C)cc4[nH]3)C2)cc1 (stereo not given) | i
SMILES | ST2 inh
O=C1CC(c2cccs2)CC2=C1C(c1cc(F)ccc1F)Nc1ccccc1N2 (stereo not given) | i
COc1ccc(C=NS(=O)(=O)c2ccccc2)c(OC)c1 | i
CC(C)(Oc1ccc(Cl)cc1)C(=O)n1nnc2ccccc21 | i
COCCNC(=O)c1cc2cc3cc(OC)ccc3nc2s1 | i
N#CSC(C#N)Cc1ccc([N+](=O)[O-])cc1 (stereo not given) | 51.0%*
Clc1ccc(-c2noc([C@@H]3Cc4nc[nH]c4CN3Cc3cccs3)n2)cc1 | 30.0%*
CCn1c(C(C)NC(=O)C(C)(C)C)nc2ccccc21 (stereo not given) | i
C=C(C)CSc1nc2c(c(=O)n1-c1ccccc1)CC1=C(CC(C)(CC)OC1)N2 (stereo not given) | i
Cn1c(CNc2ccccc2)cc(=O)n(C)c1=O | i
CC1CC(C)CN(S(=O)(=O)c2ccc(C(=O)Nc3nc(-c4cccs4)cs3)cc2)C1 (stereo not given) | i
Cc1ccccc1OCCCCN1CCCCC1 | i
Cc1ccccc1-c1nc2cc(N=Cc3cc([N+](=O)[O-])c(O)c([N+](=O)[O-])c3O)ccc2o1 | i
Cc1nc2cc(-c3ccccc3)nn2c(C)c1CCC(=O)NCc1cccnc1 | i
O=C1OC(c2cccc([N+](=O)[O-])c2)=N/C1=C\c1cccc(I)c1 | i
CCOc1ccc(S(=O)(=O)N2CCSC2c2ccc(OC)c([N+](=O)[O-])c2)cc1 (stereo not given) | i
N#C/C(=C\c1ccccc1[N+](=O)[O-])c1nc(-c2ccc(Cl)c(Cl)c2)cs1 | i
CCOC=NC1=C(C#N)C(c2ccc(Cl)cc2)C2=C(CC(C)(C)CC2=O)O1 (stereo not given) | 79.0%*
c1nc(Nc2ccc(N3CCCCC3)cc2)c2c3c(sc2n1)CCCC3 | 58.0%*
OCCCNc1nc2nonc2nc1Nc1ccccc1F | i
CC(C)CCCC(O)C1CC(CO)OC1=O (stereo not given) | i
